Test results published in PubChem BioAssay (NCATS).
Results filed as inconclusive are left out. A call without a number means that no potency is given here. The source made the active and inactive calls. Unless noted, calls follow the shape of the dose curve; as a rule, active = well fitted curve in the direction sought with a large enough effect; inconclusive = small, poorly fitted or top-dose-only effect, or another doubt; inactive = no such curve, though single readings can be large; an effect the other way counts as inactive or inconclusive.

Experiments:
[1] = target: DNA repair nuclease/redox regulator APEX1 (Homo sapiens) (UniProt P27695); assay: qHTS Validation Assay for Inhibitors of the Human Apurinic/apyrimidinic Endonuclease 1 (APE1) (AID 1705;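 also: TAMRA fluorescence gain over two minutes as APE1 cuts a quenched THF abasic duplex; series mostly up to about 57 µM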)
Chain of DNA repair nuclease/redox regulator APEX1 (Homo sapiens) (P27695 whole entry, looked up): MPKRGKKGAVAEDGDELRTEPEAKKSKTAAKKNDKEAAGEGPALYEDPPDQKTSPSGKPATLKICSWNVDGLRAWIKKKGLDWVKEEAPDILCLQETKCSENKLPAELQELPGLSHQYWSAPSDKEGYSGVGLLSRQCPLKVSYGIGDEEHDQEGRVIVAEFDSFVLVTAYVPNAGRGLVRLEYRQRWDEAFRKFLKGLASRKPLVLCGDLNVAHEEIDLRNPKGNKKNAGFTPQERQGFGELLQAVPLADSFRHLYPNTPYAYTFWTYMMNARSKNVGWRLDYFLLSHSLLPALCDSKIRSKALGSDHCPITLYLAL
Summary of the method: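 Substrate: 50 nM final fluorophore/quencher THF-abasic duplex. Enzyme preincubated with compounds 15 min, RT. Progress derived from fluorescence difference, third minus first kinetic read.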

[2] = target: Endonuclease 4 (Escherichia coli (strain K12)) (UniProt P0A6C1); assay: Counterscreen for APE1 Inhibitors: qHTS Validation Assay for Inhibitors of Endonuclease IV (AID 1708)
Summary of the method: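 Enzymatic AP-site incision assay using a double-stranded THF substrate labelled with TAMRA and BHQ-2; released fluorescence signals activity. Enzyme 2 nM, substrate 50 nM, 15 min compound preincubation.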

[3] = qHTS for differential inhibitors of proliferation of Plasmodium falciparum line 7G8 (AID 1815);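 also: parasite growth measured after three days of incubation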
[4] = qHTS for differential inhibitors of proliferation of Plasmodium falciparum line 3D7 (AID 1876);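 also: parasite growth measured after three days of culture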
[5] = qHTS for differential inhibitors of proliferation of Plasmodium falciparum line Dd2 (AID 1882); settings: Potency: Plasmodium falciparum Dd2 proliferation inhibition;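 also: series mostly up to about 29 µM; compound exposure of 72 h on infected erythrocytes; nearly all actives have a fitted effect of over 65% in size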
Summary of the method: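 SYBR Green I DNA fluorescence read-out, ex 485/em 535 nm. Signals were normalized to 0.29 uM artemisinin and DMSO wells, then corrected using vehicle-only plates flanking each stack. Parasite growth ran 72 h in erythrocytes before lysis.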

[6] = target: Ferritin light chain (Equus caballus) (UniProt P02791); assay: qHTS Validation Assay for Identification of Novel General Anesthetics (AID 2323); also: series mostly up to about 77 µM
Summary of the method: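 Normalized fluorescence response, scaled between free 1-AMA and 1-AMA/apoferritin complex, fitted to a four-parameter Hill equation for concentration-effect values. Binding mix: 10 uM horse-spleen apoferritin, 50% saturated 1-AMA in PBS; read 380/535 nm after 10 min.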

[7] = target: ATP-dependent DNA helicase Q1 (Homo sapiens) (UniProt P46063); assay: qHTS Validation Assay for Inhibitors of RecQ-Like Dna Helicase 1 (RECQ1) (AID 2353)
Chain of ATP-dependent DNA helicase Q1 (Homo sapiens) (P46063 whole entry, looked up): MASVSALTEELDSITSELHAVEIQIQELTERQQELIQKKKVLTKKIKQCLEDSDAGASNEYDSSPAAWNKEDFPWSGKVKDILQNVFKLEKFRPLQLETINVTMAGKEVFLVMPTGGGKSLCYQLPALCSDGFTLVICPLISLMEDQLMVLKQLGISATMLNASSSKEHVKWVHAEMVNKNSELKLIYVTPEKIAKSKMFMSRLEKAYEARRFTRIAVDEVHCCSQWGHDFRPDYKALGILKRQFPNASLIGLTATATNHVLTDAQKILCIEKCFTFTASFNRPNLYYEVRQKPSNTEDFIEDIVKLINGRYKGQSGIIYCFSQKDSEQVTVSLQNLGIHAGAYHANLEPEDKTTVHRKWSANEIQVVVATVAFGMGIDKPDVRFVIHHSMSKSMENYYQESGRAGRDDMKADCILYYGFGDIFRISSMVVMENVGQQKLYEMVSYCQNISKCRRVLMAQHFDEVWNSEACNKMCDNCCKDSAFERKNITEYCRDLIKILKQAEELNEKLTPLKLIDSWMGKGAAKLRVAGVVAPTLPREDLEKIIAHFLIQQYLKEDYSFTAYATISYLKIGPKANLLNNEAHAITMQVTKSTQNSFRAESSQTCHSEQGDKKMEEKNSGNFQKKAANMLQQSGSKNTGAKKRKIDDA
Summary of the method: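 50 nM RECQ1T1 preincubated 15 min with compound in Tris pH 8.0 buffer with MgCl2, DTT, Tween-20 and 2.5 ug/ml poly(dI-dC); started with 200 nM TAMRA/BHQ-2 forked duplex and 2 mM ATP. Unwinding read as fluorescence (525/598 nm), two reads 2 h apart.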

[8] = target: RecQ-like DNA helicase BLM (Homo sapiens) (UniProt P54132); assay: qHTS Validation Assay for Inhibitors of Bloom's syndrome helicase (BLM) (AID 2364)
Summary of the method: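 Forked 20-bp duplex substrate (200 nM, TAMRA/BHQ-2) plus 2 mM ATP added after 15 min compound preincubation with 50 nM enzyme, pH 8.0, poly(dI-dC) 2.5 ug/ml. Strand separation followed by fluorescence (525/598 nm) over 2 h, normalized to enzyme-free and DMSO controls.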

[9] = Validation screen for inhibitors of Lassa infection (AID 463096; calls by dose curve)
[10] = Quantitative high throughput screen for delayed death inhibitors of the malarial parasite plastid, 96 hour incubation (AID 488745); also: series mostly up to about 29 µM; nearly all actives have a fitted effect of over 70% in size
Summary of the method: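 P. falciparum carrying an integrated firefly luciferase reporter, grown in erythrocytes (2% hematocrit, 0.1% parasitemia final) in RPMI 1640/0.5% Albumax, was exposed to compound for 96 h (two generations) at 37 C, 5% CO2. Luminescence decrease indicated growth inhibition.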

[11] = Quantitative high throughput screen for delayed death inhibitors of the malarial parasite plastid, 48 hour incubation (AID 488752); also: nearly all actives have a fitted effect of over 65% in size
Summary of the method: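 Erythrocytes infected with P. falciparum carrying an integrated firefly luciferase reporter (2% hematocrit, 0.1% parasitemia final) were exposed to compounds in RPMI 1640/0.5% Albumax for 48 h at 37 C, 5% CO2. Growth inhibition was scored as reduced luminescence.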

[12] = target: M-phase phosphoprotein 8 (Homo sapiens) (UniProt Q99549); assay: qHTS Validation Assay for Inhibitors for MPP8 Chromodomain Interactions with Methylated Histone Tails (AID 488949);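 also: 50 nM MPP8 with 50 nM peptide preformed then compounds added for 30 min; AlphaScreen signal from MPP8 chromodomain bound to biotinylated H3K9me3 peptide; top concentration of the series differs between compounds; nearly all actives have a fitted effect of over 55% in size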
Summary of the method: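 Chemiluminescent proximity assay: histidine-tag capture via nickel acceptor beads, biotin peptide via streptavidin donor beads. Protein and peptide each at 50 nM, pH 7.4, with 30 min incubations at room temperature for complex formation, compound exposure and bead binding.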

[13] = target: Transient receptor potential cation channel subfamily V member 1 (Homo sapiens) (UniProt Q8NER1); assay: HTS Assay for Compounds that Act as Enhancers of the Vanilloid Receptor 1 (AID 488979)
Chain of Transient receptor potential cation channel subfamily V member 1 (Homo sapiens) (Q8NER1 whole entry, looked up): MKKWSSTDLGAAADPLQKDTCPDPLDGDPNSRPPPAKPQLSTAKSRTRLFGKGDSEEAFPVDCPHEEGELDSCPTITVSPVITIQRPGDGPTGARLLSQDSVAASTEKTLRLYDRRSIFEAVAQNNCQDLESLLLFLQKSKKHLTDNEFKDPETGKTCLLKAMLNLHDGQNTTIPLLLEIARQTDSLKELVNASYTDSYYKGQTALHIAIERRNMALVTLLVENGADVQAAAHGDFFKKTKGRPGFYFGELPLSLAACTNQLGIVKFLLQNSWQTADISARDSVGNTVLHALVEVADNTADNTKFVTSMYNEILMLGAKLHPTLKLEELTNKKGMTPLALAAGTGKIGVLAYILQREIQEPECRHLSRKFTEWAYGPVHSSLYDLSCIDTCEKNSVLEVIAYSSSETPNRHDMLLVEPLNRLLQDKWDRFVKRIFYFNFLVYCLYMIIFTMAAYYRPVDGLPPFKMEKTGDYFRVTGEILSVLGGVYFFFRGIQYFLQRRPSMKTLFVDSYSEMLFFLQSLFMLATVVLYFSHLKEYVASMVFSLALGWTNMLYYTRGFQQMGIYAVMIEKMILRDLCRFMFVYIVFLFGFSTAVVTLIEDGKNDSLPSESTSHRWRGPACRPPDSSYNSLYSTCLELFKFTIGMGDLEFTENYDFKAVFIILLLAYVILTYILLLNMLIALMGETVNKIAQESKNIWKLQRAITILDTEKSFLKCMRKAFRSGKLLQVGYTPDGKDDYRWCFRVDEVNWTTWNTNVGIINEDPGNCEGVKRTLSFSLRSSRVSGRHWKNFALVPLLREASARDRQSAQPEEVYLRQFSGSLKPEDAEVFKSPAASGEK
Summary of the method: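 Calcium influx kinetics via Fluo-8 (480/520 nm) in TRPV1-expressing cells, 2000/well cultured overnight at 35.5C. Compound-alone read 3 min (agonist phase), followed by EC20 capsaicin challenge for 2 min (enhancer phase).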

[14] = target: Thyrotropin receptor (Homo sapiens) (UniProt P16473); assay: qHTS Assay for Antagonists of the Thyroid Stimulating Hormone Receptor (AID 488980); also: series mostly up to about 58 µM
Summary of the method: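 Inhibition of TSH-stimulated cAMP accumulation was quantified by homogeneous time-resolved FRET in TSHR-transfected HEK293 cells. Agonist: TSH, 4 nM final (EC80).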

[15] = target: Thyrotropin-releasing hormone receptor (Homo sapiens) (UniProt P34981); assay: qHTS for Small Molecule Agonists and Allosteric Enhancers of Human TRH Receptor: Validation Screen for Agonists (AID 493127;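 active = calcium activation more than 3 SD above the typical response in the agonist read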;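 also: intracellular calcium rise by fluo-8 fluorescence before TRH EC20 addition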); settings: TRH receptor agonist cell assay; at 2 µM; stronger effect = higher value
Chain of Thyrotropin-releasing hormone receptor (Homo sapiens) (P34981 whole entry, looked up): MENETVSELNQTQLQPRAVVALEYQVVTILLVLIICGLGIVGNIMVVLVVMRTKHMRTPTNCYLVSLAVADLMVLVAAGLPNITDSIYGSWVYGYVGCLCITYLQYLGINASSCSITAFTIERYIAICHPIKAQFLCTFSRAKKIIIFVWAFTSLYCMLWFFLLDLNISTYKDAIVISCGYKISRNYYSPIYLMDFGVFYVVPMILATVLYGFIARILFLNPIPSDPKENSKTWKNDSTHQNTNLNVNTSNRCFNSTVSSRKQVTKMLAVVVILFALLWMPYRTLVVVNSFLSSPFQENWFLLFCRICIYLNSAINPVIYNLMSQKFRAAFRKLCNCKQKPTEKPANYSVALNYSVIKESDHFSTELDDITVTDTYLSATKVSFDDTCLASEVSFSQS
Summary of the method: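 TRHR-expressing cells were plated overnight in serum-containing medium, then loaded with fluo-8 calcium dye at room temperature for 30 min–1.5 h. After a 10 s baseline, compound was pin-transferred and calcium fluorescence (ex 480/em 530) read kinetically for agonist response.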

[16] = target: Galactokinase (Homo sapiens) (UniProt P51570); assay: qHTS Validation Assay for Inhibitors of Human Galactokinase (GALK) (AID 493189)
Chain of Galactokinase (Homo sapiens) (P51570 whole entry, looked up): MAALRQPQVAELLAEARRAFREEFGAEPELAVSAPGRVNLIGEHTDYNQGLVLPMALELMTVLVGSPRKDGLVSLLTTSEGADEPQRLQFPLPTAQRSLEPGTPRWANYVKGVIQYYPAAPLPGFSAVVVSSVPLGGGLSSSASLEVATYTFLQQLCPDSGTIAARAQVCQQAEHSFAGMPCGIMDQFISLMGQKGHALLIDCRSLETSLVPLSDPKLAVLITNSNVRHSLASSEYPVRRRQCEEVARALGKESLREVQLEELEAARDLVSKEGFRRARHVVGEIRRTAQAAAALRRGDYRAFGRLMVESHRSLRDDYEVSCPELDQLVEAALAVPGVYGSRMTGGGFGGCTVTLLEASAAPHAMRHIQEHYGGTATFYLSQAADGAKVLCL
Summary of the method: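 Enzyme activity is inferred from ATP consumption: human GALK phosphorylates galactose (100 uM) using 35 uM ATP for 1 h at room temperature, and luciferase-based Kinase-Glo Plus reports unconsumed ATP.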

[17] = Validation screen for small molecules that induce DNA re-replication in SW480 colon adenocarcinoma cells (AID 504364)
Summary of the method: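 SW480 cells seeded at 250 per well were exposed to compound or DMSO for 48 hr at 37 C, 5% CO2, then stained with Hoechst for 40 min. DNA content per nucleus was imaged (405 nm ex, 500-530 nm em).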

[18] = target: Glucocorticoid receptor (Homo sapiens) (UniProt P04150); assay: qHTS assay for small molecule agonists of glucocorticoid receptor signaling (AID 588532; active = well fitted curve in the direction sought with a large enough effect in the signal ratio, with a control signal flat; the % refers to the signal ratio); settings: HeLa MMTV-bla, beta-lactamase ratio, agonist, 18 h; stronger effect = higher value; percent of dexamethasone control, DMSO zero
Summary of the method: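 Quantitative HTS using CellSensor MMTV-bla HeLa cells in charcoal/dextran-treated serum; compounds tested up to 92 uM. After 18 h at 37 C, CCF4 dye reported reporter induction.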

[19] = target: Peroxisome proliferator-activated receptor delta (Homo sapiens) (UniProt Q03181); assay: qHTS assay for small molecule agonists of peroxisome proliferator-activated receptor delta signaling (AID 588534; calls by dose curve)
Chain of Peroxisome proliferator-activated receptor delta (Homo sapiens) (Q03181 whole entry, looked up): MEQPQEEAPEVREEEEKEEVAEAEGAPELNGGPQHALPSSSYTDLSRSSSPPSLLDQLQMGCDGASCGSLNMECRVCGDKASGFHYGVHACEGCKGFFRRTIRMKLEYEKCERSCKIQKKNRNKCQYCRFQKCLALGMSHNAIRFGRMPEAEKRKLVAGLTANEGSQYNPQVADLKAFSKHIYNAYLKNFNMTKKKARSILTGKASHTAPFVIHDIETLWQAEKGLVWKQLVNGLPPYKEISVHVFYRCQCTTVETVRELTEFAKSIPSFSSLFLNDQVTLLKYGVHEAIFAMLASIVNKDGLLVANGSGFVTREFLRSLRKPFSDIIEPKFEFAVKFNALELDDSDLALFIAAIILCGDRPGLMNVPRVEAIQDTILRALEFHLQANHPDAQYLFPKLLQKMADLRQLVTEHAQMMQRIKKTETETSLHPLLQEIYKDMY
Summary of the method: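 Cell-based beta-lactamase reporter assay run in agonist mode: cells seeded and incubated 5 hrs at 37 C, compounds added and incubated 18 hrs at 37 C. CCF4 dye fluorescence read after 2 hrs at RT; EC50 and efficacy from Hill fits.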

[20] = qHTS assay for small molecule antagonists of peroxisome proliferator-activated receptor delta signaling (AID 588535; active = well fitted inhibition curve with a large enough effect in the signal ratio, with a control signal flat, not every such curve was filed as active; the % refers to the signal ratio;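 as to max response: cells co-treated with a PPAR-delta agonist as stimulator during compound exposure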); settings: HEK293T PPARd-UAS-bla, beta-lactamase FRET ratio, 18 h; 460 nm channel
Summary of the method: (§1)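 Cell-based beta-lactamase assay in antagonist mode: 4000 HEK293T PPAR-delta-UAS-bla cells per well, 5 hr preincubation then 18 hr compound incubation at 37 C. IC50 obtained by Hill equation fitting.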

[21] = target: Peroxisome proliferator-activated receptor delta (Homo sapiens) (UniProt Q03181); assay: as above
Summary of the method: as §1

[22] = target: Vitamin D3 receptor (Homo sapiens) (UniProt P11473); assay: qHTS assay for small molecule agonists of vitamin D receptor signaling (AID 588543; calls by dose curve)
Chain of Vitamin D3 receptor (Homo sapiens) (P11473 whole entry, looked up): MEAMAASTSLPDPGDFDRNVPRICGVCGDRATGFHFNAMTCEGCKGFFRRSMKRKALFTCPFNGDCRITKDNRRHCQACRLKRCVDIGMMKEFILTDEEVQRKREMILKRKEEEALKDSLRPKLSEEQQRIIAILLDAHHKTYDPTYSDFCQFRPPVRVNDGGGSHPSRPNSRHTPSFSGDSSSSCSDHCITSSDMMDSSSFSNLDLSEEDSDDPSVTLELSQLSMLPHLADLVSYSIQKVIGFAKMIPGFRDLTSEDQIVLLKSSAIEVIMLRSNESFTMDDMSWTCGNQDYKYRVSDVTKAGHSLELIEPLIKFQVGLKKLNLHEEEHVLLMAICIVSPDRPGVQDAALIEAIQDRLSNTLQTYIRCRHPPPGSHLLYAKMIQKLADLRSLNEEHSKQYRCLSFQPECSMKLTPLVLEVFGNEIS
Summary of the method: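 Measured: β-lactamase reporter activity (CCF4, 405 nm excitation, 460/530 nm emission) in HEK293T VDR-UAS-bla cells after 16 h compound exposure at 37 °C. Normalization against 50 nM 1α,25-dihydroxyvitamin D3 and DMSO; Hill-fit EC50.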

[23] = target: Thyroid hormone receptor beta (Homo sapiens) (UniProt P10828); assay: qHTS assay for small molecule agonists of thyroid hormone receptor beta signaling (AID 588545; calls by dose curve)
Chain of Thyroid hormone receptor beta (Homo sapiens) (P10828 whole entry, looked up): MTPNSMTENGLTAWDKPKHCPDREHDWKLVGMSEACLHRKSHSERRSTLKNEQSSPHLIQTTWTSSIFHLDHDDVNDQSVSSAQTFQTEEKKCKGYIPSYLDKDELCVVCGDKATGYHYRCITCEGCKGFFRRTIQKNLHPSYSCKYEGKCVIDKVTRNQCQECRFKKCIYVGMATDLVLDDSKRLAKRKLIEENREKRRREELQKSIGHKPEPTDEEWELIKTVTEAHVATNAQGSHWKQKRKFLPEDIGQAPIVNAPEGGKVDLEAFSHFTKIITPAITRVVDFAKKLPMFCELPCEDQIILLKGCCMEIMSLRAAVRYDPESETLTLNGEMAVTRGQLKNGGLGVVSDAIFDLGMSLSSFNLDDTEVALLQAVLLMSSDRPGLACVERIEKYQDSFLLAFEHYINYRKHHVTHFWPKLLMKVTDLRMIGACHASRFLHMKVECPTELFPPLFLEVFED
Summary of the method: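 Beta-lactamase reporter activity under TR response element control is measured in HEK 293 cells after 18 hrs compound exposure. Signal is ratiometric CCF4 fluorescence, 460/530 nm.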

[24] = qHTS assay for small molecule antagonists of retinoid X receptor alpha signaling (AID 588546); settings: HEK293T RXRa-UAS-bla, beta-lactamase ratio, antagonist mode; measured here: W530 green channel, cytotoxicity proxy;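 also: cells stimulated with 9-cis-retinoic acid as agonist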
Summary of the method: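 Beta-lactamase reporter inhibition, read as CCF4 fluorescence ratio (ex 405, em 460/530 nm) after 2 h at RT. HEK293T UAS-bla cells, 2500/well, were stimulated with 9-cis-RA at 500 or 100 nM final alongside test compound for 18 h at 37 C.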

[25] = target: Thyroid hormone receptor beta (Homo sapiens) (UniProt P10828); assay: qHTS assay for small molecule antagonists of thyroid hormone receptor beta signaling (AID 588547; active = well fitted inhibition curve with a large enough effect in the signal ratio, with a control signal flat, not every such curve was filed as active; the % refers to the signal ratio;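 also: cells stimulated with 0.4 nM T3 agonist during compound exposure; series mostly up to about 77 µM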); settings: TR-UAS-bla HEK293, beta-lactamase ratio, antagonist mode, 18 h
Summary of the method: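 Inhibition of T3-driven (0.4nM final) beta-lactamase reporter activity was measured over 0.59 nM to 92 uM compound after 18 h at 37 C. The cells were GripTite HEK293 TR-UAS-bla in charcoal/dextran-stripped serum, with CCF4 ratio read-out and IC50 from Hill fits.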

[26] = qHTS assay for small molecule agonists of the antioxidant response element (ARE) signaling pathway (AID 651741; active = well fitted activation curve with a large enough effect in the signal ratio; the % refers to the signal ratio; also: potency is read from the fitted curve at half-maximal effect)
Summary of the method: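 Seeding 2,000 ARE-bla HepG2 cells per well preceded a 5 h incubation at 37 C/5% CO2 and a 16 h compound exposure at 37 C. Beta-lactamase reporter activity was then quantified by fluorescence after 2 h with LiveBLAzer B/G FRET substrate.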

[27] = qHTS assay for small molecule activators of the p53 signaling pathway (AID 651743; active = well fitted activation curve with a large enough effect in the signal ratio, not every such curve was filed as active; the % refers to the signal ratio; also: series mostly up to about 92 µM); settings: HCT-116 p53RE-bla, beta-lactamase FRET ratio, 16 h; activation: stronger effect = higher value
Summary of the method: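 Screen for p53 pathway agonists uses stably transfected p53RE-bla HCT-116 cells, 4,000 per well, treated 16 h at 37 C with compounds in DMSO.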

[28] = target: Peroxisome proliferator-activated receptor alpha (Homo sapiens) (UniProt Q07869); assay: qHTS assay for small molecule agonists of the peroxisome proliferator-activated receptor alpha (PPARalpha) signaling pathway (AID 651778); settings: PathHunter PPARalpha complementation, chemiluminescence, 6 h; stronger effect = higher value
Chain of Peroxisome proliferator-activated receptor alpha (Homo sapiens) (Q07869 whole entry, looked up): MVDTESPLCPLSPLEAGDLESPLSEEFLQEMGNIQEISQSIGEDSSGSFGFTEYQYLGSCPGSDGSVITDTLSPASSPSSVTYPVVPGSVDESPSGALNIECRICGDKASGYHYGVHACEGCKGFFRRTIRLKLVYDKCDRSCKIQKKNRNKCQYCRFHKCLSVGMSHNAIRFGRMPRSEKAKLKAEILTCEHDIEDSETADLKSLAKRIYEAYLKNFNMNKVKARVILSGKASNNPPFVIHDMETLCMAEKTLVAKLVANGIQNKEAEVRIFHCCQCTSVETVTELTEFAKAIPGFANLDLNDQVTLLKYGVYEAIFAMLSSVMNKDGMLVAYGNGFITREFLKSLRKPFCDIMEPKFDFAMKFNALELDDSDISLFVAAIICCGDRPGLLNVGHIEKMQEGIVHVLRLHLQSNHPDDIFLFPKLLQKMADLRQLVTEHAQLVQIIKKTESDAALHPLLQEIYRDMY
Summary of the method: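 Chemiluminescence from complemented enzyme reported PPARalpha activation in cells after 6 hr of compound treatment at 37 C. The detection reagent was incubated for 60 min at room temperature, and compounds were scored as agonists.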

[29] = qHTS assay for small molecule agonists of the antioxidant response element (ARE) signaling pathway measured by Nrf2-dependant transcriptional activity (AID 720636; active = well fitted curve in the direction sought with a large enough effect in the repeat runs; an effect the other way counts as inactive or inconclusive;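 also: HepG2 cells with an ARE-driven luciferase reporter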)
Summary of the method: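 ONE-Glo luminescence, read 30 min after reagent addition at room temperature, reflected ARE reporter activity in HepG2 cells that had been incubated with compound for 16 hr at 37 C in 1% dialyzed FBS.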

[30] = qHTS assay for small molecule agonists of the antioxidant response element (ARE) signaling pathway measured by Nrf2-dependant transcriptional activity - cell viability counter screen (AID 720653; active = well fitted curve in the direction sought with a large enough effect in the repeat runs; an effect the other way counts as inactive or inconclusive); settings: ARE-bla HepG2 viability, CellTiter-Glo ATP luminescence, 16 h; stronger effect = lower value
Summary of the method: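 Cytotoxicity counter screen: intracellular ATP quantified by CellTiter-Glo luminescence in the same ARE-bla HepG2 plates, after 16 h compound exposure and a 2 h beta-lactamase substrate step.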

[31] = qHTS assay for cell viability of HEK293 cells (AID 743288); settings: ATP luminescence (CellTiter-Glo), 18 h; max response: stronger effect = lower value; also: nearly all actives have a fitted effect of over 50% in size
Summary of the method: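 Luminescent ATP quantitation served as the viability read-out. Cells (parental HEK293, 2,000/well) received compounds after at least 5 h at 37 C and were exposed for 18 h before a 30 min room-temperature reagent step.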

[32] = target: Nuclear receptor subfamily 1 group I member 2 (Rattus norvegicus) (UniProt Q9R1A7); assay: qHTS assay for small molecule activators of the rat pregnane X receptor (rPXR) signaling pathway (AID 651751; call rule not given here); settings: rPXR reporter cells, luciferase (One-Glo), 24 h
Chain of Nuclear receptor subfamily 1 group I member 2 (Rattus norvegicus) (Q9R1A7 whole entry, looked up): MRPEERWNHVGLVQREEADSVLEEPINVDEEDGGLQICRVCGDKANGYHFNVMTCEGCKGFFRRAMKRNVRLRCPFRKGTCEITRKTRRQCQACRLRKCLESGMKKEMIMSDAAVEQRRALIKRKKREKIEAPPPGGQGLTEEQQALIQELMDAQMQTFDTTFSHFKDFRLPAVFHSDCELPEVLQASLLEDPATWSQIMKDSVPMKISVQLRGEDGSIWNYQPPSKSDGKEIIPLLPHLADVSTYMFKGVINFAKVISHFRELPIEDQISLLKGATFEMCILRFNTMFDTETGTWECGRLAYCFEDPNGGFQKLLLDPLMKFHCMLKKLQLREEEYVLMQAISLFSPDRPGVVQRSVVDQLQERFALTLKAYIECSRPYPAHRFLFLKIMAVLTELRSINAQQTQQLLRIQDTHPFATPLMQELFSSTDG

## O=C(O)C1C2CCC(O2)C1C(=O)O (configuration not stated)
[1]
  Potency: inactive
[2]
  Potency: inactive
[3]
  Potency: inactive
[4]
  Potency: inactive
[5]
  Potency: inactive
[6]
  Potency: inactive
[7]
  outcome: inactive
[8]
  outcome: inactive
[9]
  Potency: inactive
[10]
  Potency: inactive
[11]
  Potency: inactive
[12]
  Potency: inactive
[13]
  outcome: inactive
[14]
  outcome: inactive
[15]
  activation: 1.38% (inactive)
[16]
  outcome: inactive
[17]
  outcome: inactive
[18]
  activation: -13.9% (inactive)
[19]
  outcome: inactive
[20]
  max response: 16.5%
[21]
  Potency: inactive
[22]
  outcome: inactive
[23]
  outcome: inactive
[24]
  max response: -24.5%
[25]
  activity change % (negative = inhibition): -12% (inactive)
[26]
  Potency: 27.3 µM (active)
[27]
  activation: 4.04% (inactive)
[28]
  max response: -0.146% (inactive)
[29]
  outcome: inactive
[30]
  max response: -12.2% (inactive)
[31]
  max response: -14.9% (inactive)
[32]
  max response: 4.79% (inactive)
